Test results reported in the supplement of paper PMC9492666.
Structures can show the parent of a compound that is named as a salt.

Experiments:
HCC1937 = assay: relative cell viability, compound + erastin, vs DMSO (fraction of DMSO control); higher = less growth inhibition; conditions: 72 h
MDA-MB-231 = assay: as above; conditions: 72 h
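Further: viability read by CCK-8 kit in 96-well plates, part of a combination screen pairing lipid-metabolism-targeting compounds with erastin.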

| Compound | relative cell viability (HCC1937) | relative cell viability (MDA-MB-231) |
| --- | --- | --- |
| COc1ccc(CN2CCNCC2)c(OC)c1OC [Trimetazidine dihydrochloride] + CCOc1ccccc1-n1c(C(C)N2CCN(C(=O)COc3ccc(Cl)cc3)CC2)nc2ccccc2c1=O [erastin] | 0.786 | 0.55 |
| CCOC(=O)N1c2ccc(C(F)(F)F)cc2[C@@H](N(Cc2cc(C(F)(F)F)cc(C(F)(F)F)c2)C(=O)OC)C[C@H]1CC [Torcetrapib] + CCOc1ccccc1-n1c(C(C)N2CCN(C(=O)COc3ccc(Cl)cc3)CC2)nc2ccccc2c1=O [erastin] | 0.66 | 0.823 |
| Nc1ccc(O)c(C(=O)O)c1 [Mesalamine] + CCOc1ccccc1-n1c(C(C)N2CCN(C(=O)COc3ccc(Cl)cc3)CC2)nc2ccccc2c1=O [erastin] | 0.772 | 0.585 |
| CCC(C)(Oc1ccc(C2(c3ccc(OC(C)(CC)C(=O)O)cc3)CCCCC2)cc1)C(=O)O (configuration not stated) [Clinofibrate] + CCOc1ccccc1-n1c(C(C)N2CCN(C(=O)COc3ccc(Cl)cc3)CC2)nc2ccccc2c1=O [erastin] | 0.544 | 0.325 |
| CC[C@H]1[C@@H](O)[C@@H]2[C@H](CC[C@]3(C)[C@@H]([C@H](C)CCC(=O)O)CC[C@@H]23)[C@@]2(C)CC[C@@H](O)C[C@@H]12 [Obeticholic Acid] + CCOc1ccccc1-n1c(C(C)N2CCN(C(=O)COc3ccc(Cl)cc3)CC2)nc2ccccc2c1=O [erastin] | 0.616 | 0.771 |
| CCC(=O)O[C@]1(C(=O)CCl)[C@@H](C)C[C@H]2[C@@H]3C[C@H](F)C4=CC(=O)C=C[C@]4(C)[C@@]3(F)[C@@H](O)C[C@@]21C [Halobetasol Propionate] + CCOc1ccccc1-n1c(C(C)N2CCN(C(=O)COc3ccc(Cl)cc3)CC2)nc2ccccc2c1=O [erastin] | 0.708 | 0.973 |
| O=C1c2cc(CO)cc(O)c2C(=O)c2c(O[C@@H]3O[C@H](CO)[C@@H](O)[C@H](O)[C@H]3O)cccc21 [Aloe-emodin-8-O-beta-D-glucopyranoside] + CCOc1ccccc1-n1c(C(C)N2CCN(C(=O)COc3ccc(Cl)cc3)CC2)nc2ccccc2c1=O [erastin] | 0.493 | 0.704 |
| O=C(c1ccc(-c2nc3ccc(F)cc3o2)cc1)N1CCN(C(=O)C2(O)CC2)CC1 + CCOc1ccccc1-n1c(C(C)N2CCN(C(=O)COc3ccc(Cl)cc3)CC2)nc2ccccc2c1=O [erastin] | 0.588 | 0.823 |
| CC(C)(C)N1C(=O)C(Nc2ccc(N3CCCCC3)cc2)=C(c2ccccc2)S1(=O)=O + CCOc1ccccc1-n1c(C(C)N2CCN(C(=O)COc3ccc(Cl)cc3)CC2)nc2ccccc2c1=O [erastin] | 0.678 | 0.797 |
| CC(C)(C)NC(=O)[C@H]1CC[C@H]2[C@@H]3CC[C@H]4NC(=O)C=C[C@]4(C)[C@H]3CC[C@]12C [Finasteride] + CCOc1ccccc1-n1c(C(C)N2CCN(C(=O)COc3ccc(Cl)cc3)CC2)nc2ccccc2c1=O [erastin] | 0.873 | 0.646 |
| NC(=O)c1cccc(-c2cccc(OC(=O)NC3CCCCC3)c2)c1 + CCOc1ccccc1-n1c(C(C)N2CCN(C(=O)COc3ccc(Cl)cc3)CC2)nc2ccccc2c1=O [erastin] | 0.756 | 0.568 |
| Cc1cccc(Nc2cc(Cl)nc(SCC(=O)O)n2)c1C [Pirinixic Acid] + CCOc1ccccc1-n1c(C(C)N2CCN(C(=O)COc3ccc(Cl)cc3)CC2)nc2ccccc2c1=O [erastin] | 0.602 | 0.74 |
| COC(=O)CN(c1ccc(CN(c2ccc(OCc3ccc(C)cc3)c(C(=O)OC)c2)S(=O)(=O)Cc2ccccc2)cc1)S(C)(=O)=O + CCOc1ccccc1-n1c(C(C)N2CCN(C(=O)COc3ccc(Cl)cc3)CC2)nc2ccccc2c1=O [erastin] | 0.624 | 0.643 |
| Cn1nc(C(=O)N(Cc2ccccc2)Cc2ccc(C(=O)O)cc2)c2c1-c1cc(Cl)ccc1OC2 [Nidufexor] + CCOc1ccccc1-n1c(C(C)N2CCN(C(=O)COc3ccc(Cl)cc3)CC2)nc2ccccc2c1=O [erastin] | 0.638 | 0.771 |
| O=C(OC(C(F)(F)F)C(F)(F)F)N1CCN(Cc2ccc(C(F)(F)F)cc2N2CCCC2)CC1 + CCOc1ccccc1-n1c(C(C)N2CCN(C(=O)COc3ccc(Cl)cc3)CC2)nc2ccccc2c1=O [erastin] | 0.583 | 0.74 |
| COc1cc(O)c2c(c1)O[C@H](c1ccc(O)cc1)CC2=O [Sakuranetin] + CCOc1ccccc1-n1c(C(C)N2CCN(C(=O)COc3ccc(Cl)cc3)CC2)nc2ccccc2c1=O [erastin] | 0.648 | 0.527 |
| CCCCCCCCCCCCCCOc1ccc(C(=O)O)o1 + CCOc1ccccc1-n1c(C(C)N2CCN(C(=O)COc3ccc(Cl)cc3)CC2)nc2ccccc2c1=O [erastin] | 0.56 | 0.696 |
| CCCCCCCCCCCCC/C=C/[C@@H](O)[C@@H](N)CO + CCOc1ccccc1-n1c(C(C)N2CCN(C(=O)COc3ccc(Cl)cc3)CC2)nc2ccccc2c1=O [erastin] | 0.248 | 0.363 |

| Compound | relative cell viability (HCC1937) | relative cell viability (MDA-MB-231) |
| --- | --- | --- |
| CC(C)OC(=O)C(C)(C)Oc1ccc(C(=O)c2ccc(Cl)cc2)cc1 [Fenofibrate] + CCOc1ccccc1-n1c(C(C)N2CCN(C(=O)COc3ccc(Cl)cc3)CC2)nc2ccccc2c1=O [erastin] | 0.878 | 0.646 |
| CN(CCOc1ccc(CC2SC(=O)NC2=O)cc1)c1ccccn1 (configuration not stated) [Rosiglitazone] + CCOc1ccccc1-n1c(C(C)N2CCN(C(=O)COc3ccc(Cl)cc3)CC2)nc2ccccc2c1=O [erastin] | 0.999 | 0.697 |
| COC(=O)/C=C/c1cccc(N(Cc2ccc(-c3ccc(N(C)C)cc3)cc2)C(=O)C2CCCCC2)c1 [Fexaramine] + CCOc1ccccc1-n1c(C(C)N2CCN(C(=O)COc3ccc(Cl)cc3)CC2)nc2ccccc2c1=O [erastin] | 0.5 | 1.08 |
| COc1ccc2[nH]cc(CCNC(C)=O)c2c1 [Melatonine] + CCOc1ccccc1-n1c(C(C)N2CCN(C(=O)COc3ccc(Cl)cc3)CC2)nc2ccccc2c1=O [erastin] | 0.585 | 0.693 |
| O=P(O)(O)OC(CO)CO [β-Glycerol phosphate disodium salt pentahydrate] + CCOc1ccccc1-n1c(C(C)N2CCN(C(=O)COc3ccc(Cl)cc3)CC2)nc2ccccc2c1=O [erastin] | 0.614 | 0.527 |
| Cc1cc(SCc2sc(-c3ccc(C(F)(F)F)c(F)c3)nc2C)ccc1OCC(=O)O + CCOc1ccccc1-n1c(C(C)N2CCN(C(=O)COc3ccc(Cl)cc3)CC2)nc2ccccc2c1=O [erastin] | 0.849 | 0.799 |
| O=c1ccc2cc(O)c(O)cc2o1 [Esculetin] + CCOc1ccccc1-n1c(C(C)N2CCN(C(=O)COc3ccc(Cl)cc3)CC2)nc2ccccc2c1=O [erastin] | 0.648 | 0.711 |
| O=C(Nc1ccncc1)c1cc([N+](=O)[O-])ccc1Cl + CCOc1ccccc1-n1c(C(C)N2CCN(C(=O)COc3ccc(Cl)cc3)CC2)nc2ccccc2c1=O [erastin] | 0.47 | 0.726 |
| Cc1ccc(C)c(OCCCC(C)(C)C(=O)O)c1 [Gemfibrozil] + CCOc1ccccc1-n1c(C(C)N2CCN(C(=O)COc3ccc(Cl)cc3)CC2)nc2ccccc2c1=O [erastin] | 0.688 | 0.941 |
| O=C(Nc1cnccc1Cl)N1CCN(Cc2ccc3c(c2)OC(F)(F)O3)CC1 + CCOc1ccccc1-n1c(C(C)N2CCN(C(=O)COc3ccc(Cl)cc3)CC2)nc2ccccc2c1=O [erastin] | 0.486 | 0.646 |
| O=C(NCCS(=O)(=O)c1ccc(C(F)(F)F)cn1)c1ccc(Cl)cc1 + CCOc1ccccc1-n1c(C(C)N2CCN(C(=O)COc3ccc(Cl)cc3)CC2)nc2ccccc2c1=O [erastin] | 0.511 | 0.503 |
| O=C(O)c1ccnc(N2CC(O)(c3ccc(OCc4c(-c5c(Cl)cccc5Cl)noc4C4CC4)cc3Cl)C2)c1 [Cilofexor] + CCOc1ccccc1-n1c(C(C)N2CCN(C(=O)COc3ccc(Cl)cc3)CC2)nc2ccccc2c1=O [erastin] | 0.577 | 0.692 |
| O=C(Nc1ccc(C(O)(C(F)(F)F)C(F)(F)F)cc1)c1ccc(C(F)(F)F)cc1 + CCOc1ccccc1-n1c(C(C)N2CCN(C(=O)COc3ccc(Cl)cc3)CC2)nc2ccccc2c1=O [erastin] | 0.366 | 0.693 |
| CC(C)c1onc(-c2c(Cl)cccc2Cl)c1COc1ccc(/C=C/c2cccc(C(=O)O)c2)c(Cl)c1 + CCOc1ccccc1-n1c(C(C)N2CCN(C(=O)COc3ccc(Cl)cc3)CC2)nc2ccccc2c1=O [erastin] | 0.722 | 0.762 |
| CC(C)OC(=O)C(C(=O)OC(C)C)=C1SC=CS1 [Malotilate] + CCOc1ccccc1-n1c(C(C)N2CCN(C(=O)COc3ccc(Cl)cc3)CC2)nc2ccccc2c1=O [erastin] | 0.459 | 0.644 |
| NC(N)=N/N=C/c1cccc(Cl)c1Cl [Raphin1 acetate] + CCOc1ccccc1-n1c(C(C)N2CCN(C(=O)COc3ccc(Cl)cc3)CC2)nc2ccccc2c1=O [erastin] | 0.718 | 0.588 |
| Cc1cnc(C(=O)NCCc2ccc(S(=O)(=O)NC(=O)NC3CCCCC3)cc2)cn1 [Glipizide] + CCOc1ccccc1-n1c(C(C)N2CCN(C(=O)COc3ccc(Cl)cc3)CC2)nc2ccccc2c1=O [erastin] | 0.732 | 0.843 |
| O=C1C(SCCO)=C(SCCO)C(=O)c2ccccc21 + CCOc1ccccc1-n1c(C(C)N2CCN(C(=O)COc3ccc(Cl)cc3)CC2)nc2ccccc2c1=O [erastin] | 0.575 | 0.851 |
